# Data as given in PubChem BioAssay AID1986 (Sanford-Burnham Center for Chemical Genomics, 2009).
# Screen size: about 290,000 compounds; about 890 (0.31%) were called active. Rule as the data show it: active = inhibition mostly above about 52% (no sharp cut-off); inactive = mostly below about 76%. The full list was thinned out, with actives kept by preference.
# Assay: cell-free HIV fusion peptide-binding blockers – biochemical, uHTS, fluorescence dequenching, primary screen (AID 1986)
# Conditions: 30 min, stronger effect = higher value
# [1] = measured here: repeat confirmation average inhibition, at 18.6 µM
SMILES,inhibition (at 20 µM),inhibition [1] [%]
Cc1cc(/C=C2/C(=N)N3C(=NC2=O)SN=C3S(C)(=O)=O)c(C)n1-c1ccc(F)cc1,75.8% (inactive),45.6
CCOC(=O)Cn1c(=N)n(CCOc2ccc(F)cc2)c2ccccc21,0% (inactive),–
N#CC1=C(N)SC(N)=C(C#N)C1c1ccoc1,97.5% (active),–
Cc1cc(-c2ccccc2)nc(SCc2ccc(C(=O)O)o2)n1,1.6% (inactive),–
CCCCC/S(CC1CC1(Cl)Cl)=N\S(=O)(=O)c1ccc(C)cc1 (stereo not given),0.9% (inactive),–
CCS(=O)(=O)c1ccc2oc(Nc3cc(Cl)ccc3OC)nc2c1,-1% (inactive),–
CCNC(=O)COc1ccc(OCc2ccccc2)cc1,2% (inactive),–
CCOc1ccc(C(C)NC(=O)c2cccnc2OCC)cc1OCC (stereo not given),-0.2% (inactive),–
O=C1CC(c2ccccc2)=NN1c1nc(-c2ccccc2)cs1,58% (active),–
COc1ccc(N=Nc2n(C)c3ccccc3[n+]2C)cc1,79.3% (active),–
O=C(NCc1ccco1)c1ccc(Cl)nc1,-2% (inactive),–
Cc1nc(NC(=O)CSc2cc(C)c3ccccc3n2)c(Cl)cc1Cl,-0.4% (inactive),–
Cc1nonc1OCCNC(=O)C12CC3CC(CC(C3)C1)C2,0.6% (inactive),–
CN1CC=C2C(C#N)=C(N)C(C#N)(C#N)[C@H](c3ccoc3)[C@H]2C1,0.3% (inactive),–
CCOc1ccc(NC(=O)CN2CCN(C3c4ccccc4-c4ccccc43)CC2)cc1,0.9% (inactive),–
Cc1ccc(/C=C2\SC(=S)N(Cc3ccccc3)C2=O)o1,-3.6% (inactive),–
CCOc1cccc(C(=O)Nc2cccc(C(C)=O)c2)c1,-0.2% (inactive),–
O=C(N=Nc1c(O)[nH]c2ccccc12)c1ccc(CN2CCOCC2)cc1,-1.7% (inactive),–
CCCCc1ccc(-c2csc(/C(C#N)=C/c3ccco3)n2)cc1,49.9% (inactive),–
Cc1cc(C)c(S(=O)(=O)/N=C2\C=C(NS(=O)(=O)c3ccccc3)C(=O)c3ccccc32)c(C)c1,68.3% (inactive),42.3
COc1ccc2nc(Nc3sc4c(c3C(N)=O)CCCC4)sc2c1,17.5% (inactive),–
O=C1C(c2cc(=O)c3ccccc3[nH]2)=C(O)c2ccccc21,-2.1% (inactive),–
CC(=O)c1cccc(N(CC(=O)N2CCOCC2)S(C)(=O)=O)c1,-1.8% (inactive),–
CN1CCN(c2cc(N3CCN(C(=O)c4ccco4)CC3)c3c4c(onc24)-c2ccccc2C3=O)CC1,5.9% (inactive),–

SMILES,inhibition (at 20 µM),inhibition [1] [%]
CCN1/C(=C\C=C(C(C)=O)C(C)=O)Sc2ccccc21,148% (inactive),–
O=C(O)c1ccc(/C=C/c2nc3sc4c(c3c(=O)[nH]2)CCC4)cc1,33.6% (inactive),–
CCN(CC)c1ccc2cc(/C(N)=N/NC(=O)c3cccs3)c(=O)oc2c1,99.5% (active),53.8
CCc1nc(N[C@@H](CC(C)C)C(=O)O)c2oc3ccccc3c2n1,4.3% (inactive),–
CN1Cc2sc(NC(=S)NC(=O)c3ccccc3)c(C#N)c2CC1(C)C,70.3% (active),–
CCOc1cccc(-c2nnc(SCC(=O)Nc3ccc(OC)c(OC)c3)n2N)c1,-0.9% (inactive),–
COc1ccc2nc(N/C(=N/S(=O)(=O)c3cccs3)c3ccccc3Cl)sc2c1,30.6% (inactive),–
Cc1cc(/C=C(/C#N)c2nc3ccccc3[nH]2)c(C)n1-c1ccccc1C(=O)O,9.7% (inactive),–
COc1ccc(C(=O)NC2CCCCCC2)cc1OC1CCN(C(C)=O)CC1,0% (inactive),–
CCCOc1c(Br)cc(C(N)=O)cc1OCC,-1.3% (inactive),–
O=C(O)CCCCC1CCSS1 (stereo not given),63.2% (active),–
COc1cc(OC)cc(C(=O)N2CCN(C(=O)c3ccc(-c4ccccc4)cc3)CC2)c1,-0.7% (inactive),–
O=C(Nc1ccnn1C1CCN(Cc2ccc(Cl)cc2)CC1)C1CCCC1,1.4% (inactive),–
CCOC(=O)N1CCN(c2cc(NCCC(=O)O)c3c4c(onc24)-c2ccccc2C3=O)CC1,18% (inactive),–
O=C(Nc1ccc(Cl)cc1F)C1CCN(S(=O)(=O)c2cccnc2)CC1,-1.9% (inactive),–
CCOc1cccc(C2/C(=C(/O)c3ccc4c(c3)CC(C)O4)C(=O)C(=O)N2CCCn2ccnc2)c1 (stereo not given),-2.5% (inactive),–
O=C(OCCN1C(=O)c2cccc3c(N4CCOCC4)ccc(c23)C1=O)c1cccc(Cl)c1,151% (inactive),–
O=C(CN1c2ccccc2Sc2ccccc21)N/N=C/c1ccc(Cl)cc1,-1% (inactive),–
O=C(NCc1ccco1)C12CN(Cc3ccccc3)CC1C(c1cccc([N+](=O)[O-])c1)=NO2 (stereo not given),0.7% (inactive),–
COc1ccc(NCC(=O)N/N=C(\C)c2cc3ccccc3o2)cc1,-3.3% (inactive),–
O=S(=O)(c1ccc(C2CCCCC2)cc1)N1CCCC1,-0.2% (inactive),–
Cc1cc(-c2csc(NC(=O)c3ccc(=O)[nH]c3)n2)c(C)n1Cc1ccco1,61% (active),–
CCCOc1cc(C)c(S(=O)(=O)n2ccc(C)n2)cc1C,1% (inactive),–
O=C1c2ccccc2-c2onc3c(N4CCN(CCO)CC4)cc(N4CCN(C(=O)c5ccco5)CC4)c1c23,5.9% (inactive),–

SMILES,inhibition (at 20 µM),inhibition [1] [%]
CC(N=C(NS(=O)(=O)c1ccc(Cl)cc1)c1ccccc1)C(=O)O (stereo not given),-0.1% (inactive),–
Cc1ccc(NC(=O)c2ccc3nsnc3c2)c(Cl)c1,1.6% (inactive),–
COc1ccccc1/C=c1\sc2nc(-c3ccco3)nn2c1=O,36.3% (inactive),–
Cc1ccc(Oc2cc([N+](=O)[O-])cc3c2C(=O)Nc2ccccc2O3)cc1,40.9% (inactive),–
COc1cccc(C2C3CN(C)CC=C3C(C#N)=C(N)C2(C#N)C#N)c1OC (stereo not given),149% (inactive),–
COc1ccc(OC)c(CNC(=O)CCC(=O)N2Cc3cccc(OC)c3Oc3ncccc32)c1,1.2% (inactive),–
CSc1ccc(CNCc2ccc3c(c2)OCO3)cc1,3.5% (inactive),–
CN1C(=O)/C(=C\c2ccc(N(C)C)cc2)OC1=S,78.5% (active),83.9
Cc1c(Cl)c(C(=O)NC2C3CC4CC(C3)CC2C4)nn1C (stereo not given),-1.2% (inactive),–
Cc1ccccc1C1=N/C(=C/c2cccs2)C(=O)O1,4.6% (inactive),–
CC(C)(C)C1C/C(=C/c2ccccn2)C(=O)/C(=C/c2ccccn2)C1 (stereo not given),3.1% (inactive),–
Cc1ccc(CS(=O)(=O)Cc2ccc(C(=O)NCCc3ccccc3)o2)cc1,0.5% (inactive),–
Cc1ccc(Nc2nc(N)c([N+](=O)[O-])c(N3CCOCC3)n2)cc1,-3.1% (inactive),–
NS(=O)(=O)c1ccc(Nc2nc3ccccc3nc2NS(=O)(=O)c2cccc([N+](=O)[O-])c2)cc1,69.6% (active),–
O=C(CN1C(=O)/C(=C/c2ccco2)SC1=S)Nc1ccc(C(=O)O)c(O)c1,76.4% (active),–
CCOc1ccc(-c2nn(-c3ccccc3)cc2/C=C2\SC(=S)N(Cc3ccco3)C2=O)cc1,17.3% (inactive),–
Cc1cc(C)c2nc(-n3nc(C)cc3N)cc(C)c2c1,-0.5% (inactive),–
CC(C)CC(C(=O)Nc1oc(-c2ccco2)c(-c2ccco2)c1C#N)N1C(=O)c2ccccc2C1=O (stereo not given),-0.7% (inactive),–
CC1(C)C(=O)OC(c2cccs2)C(C)(C)C1=O (stereo not given),0.5% (inactive),–
COc1ccc(OC)c(CCNC(=O)c2ccc3c(c2)N(Cc2ccc(F)cc2)CCS3)c1,-0.6% (inactive),–
Cc1c(Cc2ccccc2)sc(NC(=O)/C=C/c2cccc3ccccc23)c1C(N)=O,3.6% (inactive),–
COc1ccc(CCC(=O)Nc2ccccc2C(F)(F)F)cc1,0% (inactive),–
Cc1ccc(C2C(C#N)=C(N)SC(N)=C2C#N)c(C)c1,-3.6% (inactive),–
COc1ccccc1C(=O)Nc1ccc(C2=NNC(=O)CC2C)cc1 (stereo not given),1.5% (inactive),–

SMILES,inhibition (at 20 µM),inhibition [1] [%]
O=[N+]([O-])c1ccc2c(c1)oc1ccccc12,-0.8% (inactive),–
CC1=NN(c2ccc(C)cc2C)C(=O)C1C(c1ccccc1O)C1C(=O)N(c2ccc(C)cc2C)N=C1C (stereo not given),3.7% (inactive),–
O=C(O)C(Cc1ccccc1)n1cccc1 (stereo not given),1.2% (inactive),–
CN(C)c1ccc(/C=C2\SC(=O)N(CC(O)Cn3c4ccccc4c4ccccc43)C2=O)cc1 (stereo not given),120% (active),–
O=C(O)CCN1C(=O)/C(=C/c2cn(-c3ccccc3)nc2-c2cccs2)SC1=S,90% (active),142
CS(=O)(=O)C1=NSC2=NC(=O)/C(=C\c3cccn3-c3ccccc3Cl)C(=N)N21,78.5% (active),–
CC(C)(C)n1nc2c(c1NC(=O)Cc1cccc3ccccc13)CS(=O)C2 (stereo not given),-1.8% (inactive),–
COc1cccc(N2C(=O)C(c3ccccc3)=C(c3nc4ccccc4s3)C2NC(C)=O)c1 (stereo not given),0.6% (inactive),–
O=C(OCc1cncs1)c1cccs1,0% (inactive),–
COc1cc(/C=C2/SC(=S)N(Cc3ccccc3)C2=O)ccc1O,6% (inactive),–
CCCn1nc([N+](=O)[O-])c(C(C#N)c2nc3ccccc3o2)c(Cl)c1=O (stereo not given),51.5% (active),–
O=C(CCN1C(=O)S/C(=C/c2ccccc2)C1=O)Nc1ccc(C(=O)O)c(O)c1,29.4% (inactive),–
CCOc1cc2c(cc1/C=C/c1noc(C)c1[N+](=O)[O-])OC(C)C2 (stereo not given),97.9% (active),62.4
CCOC(=O)c1c(C)[nH]c(C(=O)N/N=C/c2ccc(Br)cc2)c1C,-1.7% (inactive),–
Cc1ccc(/C=C(/C#N)C(=O)NC(C)c2ccccc2)o1 (stereo not given),3.2% (inactive),–
COc1cc(NC(=O)c2cnn3c(C(F)F)cc(C4CC4)nc23)c(OC)cc1Cl,-0.3% (inactive),–
COc1ccc(Cl)cc1N=Cc1c(O)c2ccccc2oc1=O,0.2% (inactive),–
O=C(COc1ncnc2ccccc12)Nc1cccc([N+](=O)[O-])c1,0.9% (inactive),–
COc1ccc(CN2C(=O)/C(=C/c3ccc(-c4ccc(Cl)c(C(=O)O)c4)o3)SC2=S)cc1,139% (inactive),–
COc1cc(/C=C2/C(=O)NN(c3ccc(F)cc3)C2=O)cc(Cl)c1O,39.2% (inactive),–
COc1cc(/C=C(\C#N)C(=O)NCC2CCCO2)ccc1OC(C)C (stereo not given),-1.4% (inactive),–
Cc1ccc(NC2=NCC(=O)N2c2ccc3c(c2)OCCO3)c(C)c1,0.4% (inactive),–
